# Screening data deposited in PubChem by several laboratories.
# NLRP3 yeast inh: blocks the NALP3 inflammasome reconstituted in yeast; inhibition, % at 10 µM; 0.39% of 330,000 active; Yeast reconstituted NLRP3/ASC/caspase-1, beta-gal luminescence, 24 h;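 active = inhibition of 50% or more; inactive = inhibition below 50%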;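 note: plate controls were induced DMSO wells for no effect and uninduced yeast grown without galactose for full effect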
# PfHsp90 yeast 2: reduces growth (ATP signal) of yeast expressing P. falciparum Hsp90. S. cerevisiae expressing PfHsp90, BacTiter-Glo ATP, 48 h; yeast lacking PDR1 and PDR3 efflux regulators. inhibition, % at 9.4 µM. 0.32% of 310,000 active;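 active = every replicate shows inhibition above about 80%, whatever the replicate mean, limit read from the data; inconclusive = mean inhibition reaches the set limit but some replicate falls short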;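 note: 0% = DMSO neutral controls and 100% = 20 µM radicicol positive controls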
# tim10-1 inh: growth inhibitors of tim10-1 mutant yeast; S. cerevisiae tim10-1 ts strain growth, BacTiter-Glo, 24 h; inhibition, % at 20 µM; 2.2% of 330,000 active; AID 463190;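 active = inhibition of at least 40%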;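 note: mutant grown at 25 °C; 0% = DMSO wells with yeast and 100% = wells holding no yeast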
# tim23-1 inh: growth inhibitors of tim23-1 mutant yeast; S. cerevisiae tim23-1 growth, BacTiter-Glo luminescence, 24 h; inhibition, % at 20 µM; 1.3% of 330,000 active; AID 463212;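 active = growth inhibition of the mutant yeast at or above 50%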;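 note: temperature-sensitive mutant grown at 25 °C; plate controls were DMSO-treated mutant yeast for no effect and medium wells lacking yeast for full effect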
# NALP1 yeast inh: blocks the NALP1 inflammasome reconstituted in yeast. 0.61% of 280,000 active. inhibition, % at 10 µM. S. cerevisiae NALP1/ASC/caspase-1 growth, X-gal OD620, 72 h. AID 2071; in the data active = inhibition mostly above about 24%, no sharp cut-off; inactive = mostly below about 32%
# TIM10 inh: growth inhibitors of TIM10 yeast strain. S. cerevisiae TIM10 strain growth, BacTiter-Glo luminescence, 24 h. inhibition, % at 10 µM. 1.4% of 330,000 active. AID 463195;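 active = inhibition of 40% or more at the single tested concentration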;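 note: wild-type TIM10 isogenic control strain grown at permissive 25 °C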
# TIM10 conf: TIM10 yeast growth inhibition, confirmed; shares compounds with TIM10 inh; S. cerevisiae tim10 strain growth, BacTiter-Glo luminescence, 24 h; inhibition, % at 10 µM; 63% of 4,600 active; AID 463215;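 active = inhibition of yeast growth at or above a set limit in either of two replicates at 10 µM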;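 note: this counterscreen used the strain with wild-type TIM10; 0% = yeast with DMSO and 100% = medium wells lacking yeast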
# tim23-1 conf: tim23-1 yeast growth inhibition, confirmed; shares compounds with tim23-1 inh; S. cerevisiae tim23-1 growth, BacTiter-Glo luminescence, 24 h; inhibition, % at 20 µM; 83% of 4,400 active;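 active = inhibition above about 39% in either of two replicate wells at 20 µM, limit read from the data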;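 note: temperature-sensitive tim23-1 mutant grown at 25 °C; 0% = DMSO wells with yeast and 100% = medium wells without yeast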
# * = called active by the depositor; ? = inconclusive; nt = not tested or not shown. Sampled rows, rich in hits. Any-hit rate of the full collection: about 4.1%.
SMILES,NLRP3 yeast inh,PfHsp90 yeast 2,tim10-1 inh,tim23-1 inh,NALP1 yeast inh,TIM10 inh,TIM10 conf,tim23-1 conf
Cc1c(C2(O)CCCCC2)[nH]c2ccc(C(F)(F)F)cc12,45,49,39,82*,nt,59*,67*,65*
CCn1c(N2CCN(S(=O)(=O)c3ccc(Cl)cc3)CC2)nc2ccccc21,7,29,21,63*,-1,13,nt,43*
O=S(=O)(c1ccc(F)cc1)N1CCN(CC2CC3C=CC2C3)CC1 (stereo not given),35,-8,9,-5,17,-4,nt,nt
CCc1ccc2c(c1)/C(=C/C(=O)c1cccs1)C(=O)N2,35,124*,2,54*,-8,33,nt,-101
CSc1ccc(/C=C(\C(=O)O)c2ccc(S(=O)(=O)N3CCCC3)s2)cc1,9,18,14,6,nt,2,nt,nt
COc1ccc(CNC(=O)CSc2nccn(-c3ccc(F)c(F)c3)c2=O)cc1,11,-3,19,15,nt,8,nt,nt
S=C(Nc1ccc(Nc2ccccc2)cc1)Nc1ccccn1,24,-22,26,52*,14,31,nt,27
COc1ccc(C)cc1NC(=O)CSc1nc(=O)n(CCCN2CCOCC2)c2c1CCCC2,13,-20,-4,-12,nt,-1,nt,nt
O=C(N/N=C/C(Br)=C/c1ccccc1)c1ccncc1,20,9,25,28,18,13,nt,nt
CC(=O)Nc1sc2c(c1C(c1ccc(Cl)cc1)N1CCOCC1)CCCC2 (stereo not given),16,32,29,51*,-1,41*,-53,55*
Cc1ccc(-c2csc(N3CCN(c4cc5c(cc4Cl)nc(C(C)N)n5CCCO)CC3)n2)cc1 (stereo not given),19,-9,-15,-6,13,3,nt,nt
N/C(=N\OC(=O)c1ccccc1[N+](=O)[O-])c1cccnc1,14,nt,16,23,nt,4,nt,nt
CCOC(=O)c1c(C)nsc1NC(=O)C1CCCCC1,16,8,-19,32,-3,-18,nt,nt
Cc1onc(-c2ccccc2Cl)c1C(=O)N1C=CC(C(F)(F)Cl)=NCC1,33,-13,14,22,-7,3,nt,nt
Cc1cc2nc(-c3ccc[nH]c3=O)n(Cc3ccc(F)cc3)c2cc1C,21,17,20,23,12,3,nt,nt
CCOC(=O)c1[nH]c2ccc(OC)cc2c1NC(=O)C(C)N1CCC2(CC1)OCCO2 (stereo not given),nt,nt,nt,nt,18,nt,nt,nt
COc1ccc(S(=O)(=O)N2CCN(Cc3ccc(Cl)cc3)CC2)cc1,20,8,28,58*,11,42*,40*,50*
COC(=O)/C(=C(/F)Sc1cc(C)c(O)c(C)c1)C(F)(F)F,18,-29,32,54*,26,42*,30,52*
CCCOC(=O)Oc1ccc2c(=O)c(Oc3cc(C)cc(C)c3)coc2c1,20,4,38,51*,29,47*,41*,53*
Cc1ccc2c(c1)C(=O)C(=O)N2Cc1ccc(C(F)(F)F)cc1,1,150*,30,82*,nt,41*,58*,32*
c1ccc2c(c1)ncn2CCC1CCCCC1,22,-3,34,53*,6,42*,35*,19
CN1/C(=C\C(=O)CSc2cccc[n+]2[O-])C(C)(C)c2ccccc21,2,12,32,65*,-2,41*,-6,78*
COc1ccc(C(C)=O)cc1COC(=O)c1ccc(C)c(S(=O)(=O)N2CCOCC2)c1,10,11,5,20,nt,13,nt,nt
CC1(C)Cc2cccc(OCC(=O)OCC(=O)NCc3ccccc3)c2O1,5,6,-13,2,14,11,nt,nt
Cc1ccc(Sc2ccc(CN3CCCC3)cc2[N+](=O)[O-])cc1,36,23,17,18,8,6,nt,nt
SMILES,NLRP3 yeast inh,PfHsp90 yeast 2,tim10-1 inh,tim23-1 inh,NALP1 yeast inh,TIM10 inh,TIM10 conf,tim23-1 conf
COc1cc(NC(=O)COc2ccc(Cl)cc2)ccc1-c1cc2ccccc2oc1=O,16,-20,4,7,20,-3,nt,nt
N#Cc1ccccc1Cn1cc(/C=C/[N+](=O)[O-])c2ccccc21,4,10,32,69*,75*,67*,-1,82*
COc1cccc(NC(=O)CN(C)C(=O)CCN2C(=O)C3CC=CCC3C2=O)c1 (stereo not given),17,nt,-11,-7,nt,-4,nt,nt
O=C(N/N=C/C(Br)=C\c1ccccc1)c1cccs1,41,nt,-15,71*,30,44*,40*,69*
Nc1ccc(-c2nc3ncccc3o2)c(O)c1,48,-10,1,58*,5,50*,43*,65*
COc1ccccc1-n1cnc2cc(NC(=O)c3ccco3)ccc21,34,-3,27,56*,-2,44*,37*,68*
CC(C)c1nc2c(c(=O)n(C)c(=O)n2C)n1C,16,10,-10,2,12,0,nt,nt
COc1cc(/C=C2\CCC/C(=C\c3ccc(O)c(OC)c3)C2=O)ccc1O,7,-32,38,82*,-4,41*,39*,52*
COc1cc(SC)ccc1C(=O)Nc1ccc2c(c1)OCCO2,31,-24,27,51*,11,-3,nt,45*
O=C(COC(=O)c1ccccc1F)NC(=O)NC1CCCC1,27,1,5,13,nt,9,nt,nt
CCN(C[C@H]1N[C@@](Cc2ccccc2)(C(=O)OC)[C@H]2C(=O)N(Cc3ccccc3)C(=O)[C@@H]12)C(=O)Nc1ccc(Cl)cc1,30,9,18,23,nt,13,nt,nt
CC1CC1C(=O)Nc1ccc(S(=O)(=O)N2CCCCC2)cc1 (stereo not given),12,nt,23,17,nt,14,nt,nt
CC(=O)COc1ccc2c3c(c(=O)oc2c1)CCCC3,15,-12,13,21,-2,8,nt,nt
Oc1ccc(/C=C/c2ccc3ccccc3n2)cc1,48,50,16,75*,7,44*,47*,55*
Cc1cccc(NC(=O)COc2ccc(Br)cc2/C=N/O)c1,39,5,14,50*,23,56*,61*,78*
O=C(NC1CC(=O)N(c2ccc(F)cc2)C1)C(=O)c1c[nH]c2ccccc12 (stereo not given),12,5,-17,-19,nt,-1,nt,nt
COc1cccc(/C=N/n2c(N)nc3ccccc32)c1OC,10,-12,10,60*,5,44*,45*,38
O=C(NC(=S)NCc1ccccc1Cl)c1cccs1,16,2,16,67*,nt,46*,51*,52*
CCCC(=O)NC(c1ccc(C(C)C)cc1)c1ccc2cccnc2c1O (stereo not given),23,-32,-17,57*,-23,-23,nt,63*
